This is an account of results in PubChem BioAssay AID1259343 (VanderVen Lab, College of Veterinary Medicine, Cornell …, 2017).

The structures appear in SMILES notation. In all, about 6,200 compounds went through this assay and about 2,900 (47%) were called active. Cut-off read from the data, not from the text of the source: active = inhibition above about 50%; inactive = the rest. So high a share suggests a set chosen from earlier hits. The list shows a part of the results.

The nature of this assay: Mycobacterium tuberculosis growth inhibition, primary screen (AID 1259343). The note with it: inhibition: at 10 µM, hits give high values; outcome: 10 uM.
The term inhibition denotes the relative decrease from the control value, in per cent. `COc1ccc(OC)c2c1CN(C1CCCc3ccccc31)CC2O` (centres undefined): the inhibition is 95.8% (active).
The figure for `CC(=O)Nc1cccc(CNc2ccc(Br)cn2)c1` is 2.55% (inactive); for `CC(C)c1cc(=O)[nH]c(-n2nc(-c3cccs3)cc2NC(=O)COc2ccccc2F)n1` it is 100% (active); for `CNC(=O)C1Sc2nc3scc(-c4ccccc4)c3c(=O)n2N=C1C` (centres undefined) it is 41.4% (inactive).
Under `Nc1ccc2c(c1)-c1ccccc1C2` stands -7.01% (inactive).
Under `Cc1cc(C2=NNC(=NCC3CCCO3)SC2)c(C)n1Cc1cccs1` (centres undefined) stands 23.6% (inactive); under `O=C(Nc1cccc(-c2ccc(F)cc2)c1)C1CCCN(C2CCSCC2)C1` (centres undefined), 86.7% (active).
Turning to `CC(C)(C)c1ccc(S(=O)(=O)/C=C/C#N)cc1`, the inhibition was 102% (active).
The figure for `N#Cc1ccc(S(=O)(=O)N2CCC(Cc3ccc(C(F)(F)F)cc3)CC2)cc1` is 71.7% (active).
For the molecule `COc1ccc(NC(c2ccccn2)c2oc(CO)cc(=O)c2O)cc1` (centres undefined), the inhibition was 84.2% (active).
Under `Cc1cc(C)cc(NC(=O)c2ncn(-c3ccccc3C)n2)c1` stands 77.4% (active).
For the molecule `CCc1c(C)nc(-n2nc(C)cc2NC(=O)Cc2ccc(OC)cc2)[nH]c1=O`, the inhibition was 99.1% (active).
The figure for `N#CC(C#N)=NNc1ccc2c(c1)OCO2` is 45.5% (inactive); for `Cc1ccccc1C(=O)OC1CCCN(C)C1` (centres undefined) it is -3.69% (inactive).
Under `Oc1c(Cl)cc(Cl)c(Cl)c1Cc1c(O)c(Cl)cc(Cl)c1Cl` stands 102% (active); under `CC(C)c1ccc(S(=O)(=O)c2ccc(Cl)cc2)cc1`, -10.2% (inactive); under `CC(=O)c1ccc(C(=O)Nc2sc3c(c2-c2nc4ccccc4s2)CCN(C)C3)cc1`, 83.8% (active).
As for `O=[N+]([O-])c1ccc2nc(C(F)(F)F)[nH]c2c1`, the inhibition was 102% (active).
Under `CN(Cc1nc2c(s1)CCCC2)C(=O)c1cc(COc2ccc(-n3cncn3)cc2)on1` stands 85.4% (active); under `CCCCC/C=C\C/C=C\C/C=C\CCCCC(=O)N1CCN(Cc2cc(=O)c(OCc3cccc(F)c3)co2)CC1`, 16.1% (inactive); under `CCC1CCc2c(sc3nc[nH]c(=O)c23)C1` (centres undefined), 51.2% (active).
Consider `CN(CCC1CCCCC1)C(=O)Nc1ccsc1`, for which the inhibition was 48.9% (inactive).
On to `CCc1nnc(CNc2ccc3c(c2)OC(F)(F)O3)o1`, for which the inhibition was 32.3% (inactive).
Consider `O=C(Sc1cccc2cccnc12)c1ccccc1Cl`, for which the inhibition was 92.5% (active).
Consider `CCCc1nc2oc3cc(OC)ccc3c(=O)c2c(=O)n1CCc1ccccc1`, for which the inhibition is 4.8% (inactive).
The figure for `CNc1nc(=S)[nH]c2ccccc12` is 72.5% (active).
For the molecule `O=C(c1ccc2c(c1)OCCO2)N1CCOC(CCc2ccccc2)C1` (centres undefined), the inhibition is 39.8% (inactive).
For the molecule `Cc1cc(N2CC[C@@H](c3ccc4c(c3)OCO4)[C@H](O)C2)nc2cc(F)ccc12`, the inhibition was 11.3% (inactive).
As for `Cc1cccc(OCC(O)Cn2cnc3ccc(Cl)cc3c2=O)c1` (centres undefined), the inhibition is 86.5% (active).
Under `O=C(NNC(=O)c1ccc(COc2ccccc2)o1)c1ccco1` stands 59.7% (active).
As to `CCOC(=O)COc1ccc2c(=O)c(-c3ccc(Cl)cc3)c(C)oc2c1`, the inhibition was 84% (active).
On to `CC(C)CSc1ncnc2c1cnn2-c1ccccc1`, for which the inhibition was 59.5% (active).
Consider `Nc1nnc(Sc2ncc([N+](=O)[O-])s2)s1`, for which the inhibition is 102% (active).
The figure for `CC(C)=CCCC(C)(O)c1cc(C(N)=O)no1` (centres undefined) is 32.2% (inactive); for `COc1cccc(OC)c1OCCCOc1ccc(C)cc1Cl` it is 47.8% (inactive); for `CCc1ccc(S(=O)(=O)Nc2cccc(-c3nc4cccnc4s3)c2C)s1` it is 62.5% (active).
Under `CSCCCNC(=O)c1ccc(-c2ccc(F)cc2)s1` stands 2.44% (inactive); under `CCc1c(C)nc(-n2nc(C)cc2NC(=O)c2ccccc2C(F)(F)F)[nH]c1=O`, 101% (active).
As for `COc1ccccc1NC(=O)c1ccc2noc(-c3ccccc3)c2c1`, the inhibition is 42.1% (inactive).
Take `Oc1ccc(NC(=S)Nc2ccc(OC(F)F)cc2)cc1`: the inhibition was 94.3% (active).
The figure for `Cc1ccc(C(=O)NCC2CCCCC2)c(C2CCN(C(=O)c3ccccc3)CC2)n1` is 31.2% (inactive).
Under `O=S(=O)(/C=C/c1ccccc1)Nc1ccccc1C(F)(F)F` stands 78.4% (active).
Take `COc1cccc(Nc2ccc3c(-c4ccccc4)noc3n2)c1OC`: the inhibition was 70.1% (active).
Under `CC(=O)Oc1ccc2c(=O)c(-c3ccc4c(c3)OCCO4)c(C)oc2c1OC(C)=O` stands 26.1% (inactive).
Regarding `CC(C)CC(N)c1csc(Nc2ccc(C(F)(F)F)cn2)n1` (centres undefined), the inhibition was 91.8% (active).
The figure for `CN[C@@H]1C[C@@H](c2ccc(Cl)c(Cl)c2)c2ccccc21` is 48% (inactive); for `CCCCCCNC(=O)Nc1ccc(S(=O)(=O)Nc2ccc(CCNC[C@H](O)COc3ccc(O)cc3)cc2)cc1` it is 18.9% (inactive).
The figure for `CC(CCc1ccccc1)N=c1c([N+](=O)[O-])nn(-c2ccccc2)n1O` (centres undefined) is 102% (active); for `O=C(O)c1ccccc1-c1c2cc(Br)c(=O)cc-2oc2[c]([Hg])c(O)c(Br)cc12` it is 66.5% (active).
Turning to `Oc1c(-c2ccccn2)sc2ccccc12`, the inhibition is 90.9% (active).
With `O=C1CSC2=NCN(c3ccc(Cl)c(Cl)c3)CN12`, the inhibition is 71.9% (active).
The figure for `Cc1ccc2c(CC(=O)NC(C)C3CC4CCC3C4)coc2c1` (centres undefined) is 12.9% (inactive); for `COc1ccc(CN2CCN(c3ccc(Oc4ccccc4)cc3)C(=O)C2C)cc1` (centres undefined) it is 28.7% (inactive); for `OC(c1cc(F)cc(Cl)c1)c1ncc(-c2ccc(Cl)cc2)[nH]1` (centres undefined) it is 86.1% (active).
Under `O=S(=O)(Nc1ncnc2sc3c(c12)CCC3)c1cccs1` stands 101% (active); under `O=c1ccc(-c2ccc(F)cc2)nn1Cc1ccccc1F`, 33.9% (inactive).
For the molecule `CCOc1ccc(CCN=C=S)cc1OCC`, the inhibition is 97.5% (active).
For the molecule `COc1ccc(OCCSC2=Nc3ccccc3C3CC=NN23)cc1` (centres undefined), the inhibition was 45.9% (inactive).
Consider `CC1Cc2ccccc2N1C(=O)C1CCN(c2ccc(C#N)cn2)CC1` (centres undefined), for which the inhibition is -4.71% (inactive).
The figure for `Clc1ccc(-c2noc(CSc3nncs3)n2)cc1` is -30.4% (inactive).
For `COC(=O)c1ccc(OC)c(CN2N=NC3C(=O)N(c4ccc(OC)c(Cl)c4)C(=O)C32)c1` (centres undefined), the inhibition was 55.6% (active).
In the case of `CCOc1ccc(OCCOc2ccccc2)cc1`, the inhibition is 92.8% (active).
The figure for `CC(c1ccc(F)cc1)N(C)C(=O)CN1CC(O)CC1c1cc(F)ccc1F` (centres undefined) is 84% (active).
The figure for `COCCN(CC(=O)N(Cc1ccc(F)cc1)Cc1ccco1)C(=O)N(C)C` is 22.5% (inactive).
On to `Cc1ccc(OCC2CN(C(=O)COc3ccccc3C)CCO2)cc1` (centres undefined), for which the inhibition is 75.9% (active).
Under `CCC1=NOC(c2nc3sc(C(C)(C)C)cc3c(=O)[nH]2)C1` (centres undefined) stands 25.8% (inactive); under `Fc1ccc(C=Cc2ccc3ccccc3n2)cc1`, 32.5% (inactive).
For `O=C(COC(=O)c1n[nH]c(=O)c2ccccc12)Nc1ccc2c(c1)CCC2`, the inhibition was 37.8% (inactive).
`C=CC[C@H]1CC(C)=C[C@H](CC=C)N1Cc1ncccc1C(=O)O`: the inhibition is -5.55% (inactive).
For `CCNc1nc(C(=O)N(C)Cc2ccc(Br)o2)cs1`, the inhibition was 8.37% (inactive).
With `O=C(Nc1nc(-c2nc3ccccc3s2)cs1)c1ccc([N+](=O)[O-])o1`, the inhibition was -46.3% (inactive).
Under `CCC(=O)Nc1sc2c(c1-c1nc3ccccc3s1)CCN(C(C)C)C2` stands 100% (active).
Under `COc1ccc2c(CC(=O)Nc3nc(CN4CCCCC4)cs3)coc2c1` stands 26.5% (inactive).
The figure for `Cc1ccc(CNC(=O)N(C)Cc2cccs2)cc1F` is 74.8% (active); for `O=C1c2ccccc2C(=O)C1c1ccnc2ccccc12` it is -13.4% (inactive); for `Fc1ccccc1COc1ccccc1CNc1nn[nH]n1` it is 57.1% (active).
On to `Cc1nonc1C(=O)N1CCCC(C(=O)c2ccc(Oc3ccccc3)cc2)C1` (centres undefined), for which the inhibition is 13.8% (inactive).
The figure for `Cc1ccc(Cc2nc(N3CCNCC3)c3c(C)nn(-c4ccccc4)c3n2)cc1` is 92.7% (active); for `CCCCCCSc1s[nH]c(=O)c1C#N` it is “inactive”.
For the molecule `COc1ccc(C(=O)COC(=O)c2ccccc2[N+](=O)[O-])cc1OC`, the inhibition is -15.5% (inactive).
Under `O=C(Nc1sc2c(c1C(=O)O)CCCC2)c1cccnc1` stands 70.5% (active).
`CCN1CCc2c(sc(NC(=O)c3ccc([N+](=O)[O-])cc3)c2-c2nc3ccccc3s2)C1`: the inhibition is 42.7% (inactive).
In the case of `c1ccc(CC(Cc2ccccc2)=NNc2nncc3ccccc23)cc1`, the inhibition is 9.04% (inactive).
On to `O=C(NCC(c1ccco1)N1CCc2ccccc21)C(=O)Nc1ccccc1[N+](=O)[O-]` (centres undefined), for which the inhibition was 5.43% (inactive).
The figure for `CC(NC(=O)c1cncc(Br)c1)c1ccc(Cl)cc1` (centres undefined) is 86.8% (active); for `CNc1cc(C)nc(NCc2cc(C)cc3c(C)c(C)[nH]c23)n1` it is 41.1% (inactive); for `Cn1cccc1C1CCCCCN1C(=O)c1ccc(NC2CC2)nc1` (centres undefined) it is -11.4% (inactive).
The figure for `Cc1ccccc1C(C)NS(=O)(=O)c1ccc(Cl)cc1` (centres undefined) is 17.3% (inactive).
On to `c1csc(-c2cnc3ccc(-c4ccncc4)nn23)c1`, for which the inhibition was 74.1% (active).
The figure for `Cc1nc(N2CCNC(=O)C2)c2c(CC(C)C)csc2n1` is -15.6% (inactive); for `CN(C)C(=O)N1CCC(C(=O)Nc2ccc(Oc3ccccc3)cc2)CC1` it is 81.9% (active); for `Cc1ccccc1-n1cc(CN(C)Cc2nc(-c3ccccc3)no2)cn1` it is 86% (active).
Under `O=c1cc(C(F)(F)F)c2ccc(OS(=O)(=O)c3ccc(F)c(F)c3)cc2o1` stands 1.62% (inactive); under `CC(C)Cc1csc2nc(Cc3cccs3)[nH]c(=O)c12`, 42% (inactive).
Under `CCCCOc1ccc(NC(=O)CC2CCCC2)cn1` stands 99.4% (active).
In the case of `N#CC(=Cc1ccccc1I)c1nc(-c2ccccc2)cs1`, the inhibition is 10.6% (inactive).
For `NC(c1csc(Nc2nncc3ccccc23)n1)C1CCCCC1` (centres undefined), the inhibition was 97.4% (active).
In the case of `C=CCNC(=S)Nc1ccc(Cl)cc1F`, the inhibition was 35.1% (inactive).
Under `CN(Cc1ccc(Cl)cc1)c1ccc2c(C3CC3)noc2n1` stands 41.3% (inactive).
On to `N#Cc1ccc(NCc2cc(Br)ccc2F)cc1`, for which the inhibition was 88.5% (active).
Under `Cc1cccc(C2Oc3ccccc3C3CC(c4ccc5c(c4)OCCO5)=NN32)c1` (centres undefined) stands -14.9% (inactive).
The figure for `O=S(=O)(Nc1ccc(F)c(F)c1F)c1ccc(Cl)c2ncccc12` is 63% (active); for `c1csc(-c2nc(COc3ccc4c(c3)CCC4)co2)c1` it is -21.4% (inactive).
The figure for `CC(C)=CCN1N=C(c2ccccc2)C(O)O1` (centres undefined) is 86% (active).
